Test results published in PubChem BioAssay.
Where “and” joins values, the source holds several entries; their conditions need not be identical. Equal entries are not always repeated. For part of these data: Results with a measured potency or affinity are listed apart. The source holds several records for some structures; these can differ, active in one and inactive in another. Calls of active or inactive are those of the source. Unless noted, the rule behind the calls is not given here.

Key:
[1] = antimalarial activity against Dd2 strain (AID 2302;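 active = growth inhibition above 50% at the single 2 µM test dose, taken to imply half-maximal potency below 2 µM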;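 note: 0% = DMSO untreated growth and 100% = chloroquine plus artemisinin killed control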); conditions: P. falciparum Dd2 in RBCs, LDH growth readout, 72 h; at 2 µM; stronger effect = higher value
[2] = human hepatoma cell viability loss – ATP luminescence, cytotoxicity control for P. falciparum antimalarial project, primary screen (AID 2303;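 active = inhibition above 50%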;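 note: 0% = DMSO wells and 100% = digitonin-killed cells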); conditions: HepG2 viability, 24-48 h, at 10 µM, stronger effect = higher value
[3] = biological target: L-lactate dehydrogenase (Plasmodium falciparum (isolate CDC / Honduras)) (UniProt Q27743); assay: PfLDH activity inhibition – cell lysate, 3D7 strain, counter-screen for P. falciparum growth inhibition project (AID 2304);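 note: 0% = vehicle and 100% = reference inhibitor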; conditions: P. falciparum 3D7 crude extract, LDH APAD/NBT absorbance; at 2 µM; stronger effect = higher value
Chain of L-lactate dehydrogenase (Plasmodium falciparum (isolate CDC / Honduras)) (Q27743 whole entry, looked up): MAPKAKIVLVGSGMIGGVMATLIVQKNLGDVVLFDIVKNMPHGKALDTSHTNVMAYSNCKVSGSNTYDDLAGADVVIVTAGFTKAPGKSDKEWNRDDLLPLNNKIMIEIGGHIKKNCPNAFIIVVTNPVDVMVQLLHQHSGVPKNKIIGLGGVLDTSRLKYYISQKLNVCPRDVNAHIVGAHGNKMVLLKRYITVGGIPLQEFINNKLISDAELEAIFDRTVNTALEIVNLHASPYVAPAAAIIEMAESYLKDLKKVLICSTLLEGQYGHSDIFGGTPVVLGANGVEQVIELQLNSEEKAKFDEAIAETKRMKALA

[4] = inhibition of 3D7 malaria parasite growth – strain 3D7 (AID 2306);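 note: 0% = DMSO wells and 100% = chloroquine plus artemisinin control wells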; conditions: P. falciparum 3D7 erythrocytic growth, LDH absorbance, 72 h; at 2 µM; stronger effect = higher value
[5] = biological target: Calcium-dependent protein kinase 1 (Plasmodium falciparum (isolate 3D7)) (UniProt P62344); assay: PfCDPK1 kinase inhibitors, biochemical, TCAMS library (AID 1159585; cut-off not given, nearly all actives have IC50 up to about 0.98 µM;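 note: inhibitors leave more ATP so luminescence rises with inhibition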); conditions: recombinant PfCDPK1, Kinase-Glo ATP depletion luminescence
Chain of Calcium-dependent protein kinase 1 (Plasmodium falciparum (isolate 3D7)) (P62344 whole entry, looked up): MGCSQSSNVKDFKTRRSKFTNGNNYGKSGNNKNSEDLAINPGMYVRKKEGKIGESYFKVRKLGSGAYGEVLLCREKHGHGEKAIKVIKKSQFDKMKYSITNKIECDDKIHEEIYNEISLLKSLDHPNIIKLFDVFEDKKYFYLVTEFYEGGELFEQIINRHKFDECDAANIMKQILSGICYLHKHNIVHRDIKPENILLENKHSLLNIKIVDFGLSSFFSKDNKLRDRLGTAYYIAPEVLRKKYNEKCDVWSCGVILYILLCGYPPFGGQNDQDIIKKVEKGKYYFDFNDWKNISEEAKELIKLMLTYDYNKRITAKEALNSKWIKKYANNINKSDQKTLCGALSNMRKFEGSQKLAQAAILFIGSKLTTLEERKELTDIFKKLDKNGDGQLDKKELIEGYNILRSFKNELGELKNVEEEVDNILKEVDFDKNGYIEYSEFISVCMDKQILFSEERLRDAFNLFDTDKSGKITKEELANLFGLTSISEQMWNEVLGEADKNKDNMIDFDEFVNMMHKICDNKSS

[6] = biological target: Plasmodium falciparum protein kinase 6 (PK6, PF3D7_1337100) (UniProt Q8IDW1); assay: PfPK6 kinase inhibitors, biochemical, TCAMS library (AID 1159586); conditions: recombinant PfPK6, Kinase-Glo ATP depletion luminescence
Chain of Plasmodium falciparum protein kinase 6 (PK6, PF3D7_1337100) (Q8IDW1 1-305): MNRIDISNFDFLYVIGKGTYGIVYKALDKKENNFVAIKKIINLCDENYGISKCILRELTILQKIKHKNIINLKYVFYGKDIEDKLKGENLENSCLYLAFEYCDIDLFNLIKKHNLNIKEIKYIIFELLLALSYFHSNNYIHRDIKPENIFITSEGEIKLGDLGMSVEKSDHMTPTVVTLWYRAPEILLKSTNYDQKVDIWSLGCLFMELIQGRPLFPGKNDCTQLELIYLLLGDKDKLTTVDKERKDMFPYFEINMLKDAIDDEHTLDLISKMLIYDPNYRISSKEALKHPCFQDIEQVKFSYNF

[7] = biological target: Protein kinase 7 (PK7), Plasmodium falciparum 3D7 (PF3D7_0213400) (UniProt Q7YTF7); assay: inhibition of Plasmodium PK7 catalytic activity – biochemical, TCAMS antimalarial set, Kinase-Glo luminescence (AID 1159587); conditions: recombinant PfPK7, Kinase-Glo ATP depletion luminescence
Chain of Protein kinase 7 (PK7), Plasmodium falciparum 3D7 (PF3D7_0213400) (Q7YTF7 1-343): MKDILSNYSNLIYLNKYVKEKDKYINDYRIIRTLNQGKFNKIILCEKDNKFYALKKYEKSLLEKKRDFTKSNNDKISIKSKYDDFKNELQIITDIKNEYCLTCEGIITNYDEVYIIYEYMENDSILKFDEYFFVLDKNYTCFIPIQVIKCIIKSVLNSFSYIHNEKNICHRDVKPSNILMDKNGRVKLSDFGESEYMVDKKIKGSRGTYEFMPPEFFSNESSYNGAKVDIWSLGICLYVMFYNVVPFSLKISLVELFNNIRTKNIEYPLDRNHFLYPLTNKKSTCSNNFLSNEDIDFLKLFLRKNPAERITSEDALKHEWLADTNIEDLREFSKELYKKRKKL

[8] = biological target: Calcium-dependent protein kinase 4 (Plasmodium falciparum (isolate 3D7)) (UniProt Q8IBS5); assay: PfCDPK4 kinase inhibitors, biochemical, TCAMS library (AID 1159588; cut-off not given, nearly all actives have IC50 up to about 0.91 µM); conditions: recombinant PfCDPK4, Kinase-Glo ATP depletion luminescence
Chain of Calcium-dependent protein kinase 4 (Plasmodium falciparum (isolate 3D7)) (Q8IBS5 whole entry, looked up): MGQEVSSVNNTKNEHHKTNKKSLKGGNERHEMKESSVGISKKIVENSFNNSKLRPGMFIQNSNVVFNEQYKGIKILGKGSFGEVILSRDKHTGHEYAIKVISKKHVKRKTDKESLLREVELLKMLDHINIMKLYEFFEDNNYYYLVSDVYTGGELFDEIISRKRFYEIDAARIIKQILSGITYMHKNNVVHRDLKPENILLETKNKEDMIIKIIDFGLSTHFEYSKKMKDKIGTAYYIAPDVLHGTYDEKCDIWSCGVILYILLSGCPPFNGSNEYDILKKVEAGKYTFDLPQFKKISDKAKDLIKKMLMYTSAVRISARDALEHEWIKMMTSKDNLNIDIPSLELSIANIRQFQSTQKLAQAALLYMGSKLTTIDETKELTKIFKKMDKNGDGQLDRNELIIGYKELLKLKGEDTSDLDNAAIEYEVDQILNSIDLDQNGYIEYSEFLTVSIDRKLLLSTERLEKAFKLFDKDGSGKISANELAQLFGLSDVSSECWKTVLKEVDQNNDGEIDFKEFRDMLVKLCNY

| SMILES | growth inhibition [1] | inhibition [2] | inhibition [3] | growth inhibition [4] | outcome [5] | outcome [6] | outcome [7] | outcome [8] |
| --- | --- | --- | --- | --- | --- | --- | --- | --- |
| COC(=O)c1ccc(CC(C)NCC(O)c2cccc(OC(F)(F)F)c2)cc1 (stereo not drawn) | 67% (active) | 2% (inactive) | -2% (inactive) | 98% (active) | inactive | inactive | inactive | inactive |
| COCCNCc1cccc(-c2cccc(CN(C(=O)Nc3ccccc3)C3CCN(Cc4ccccc4)CC3)c2)c1 | 65% (active) | 28% (inactive) | -1% (inactive) | 100% (active) | inactive | inactive | inactive | inactive |
| CC[C@H]1CN2CC[C@@H]1C[C@H]2[C@H](O)c1cc(-c2ccccc2)nc2ccc(O)cc12 | 99% (active) | 14% (inactive) | -2% (inactive) | 99% (active) | inactive | inactive | inactive | inactive |
| O=C(NC1CCC(CN2CCC(c3c[nH]c4ccccc34)CC2)CC1)c1cn(Cc2ccccc2)c2ccccc12 (stereo not drawn) | 48% (inactive) | 84% (active) | -3% (inactive) | 91% (active) | inactive | inactive | inactive | inactive |
| O=C1NCN(c2ccc(O)cc2)C12CCN(CCCC(c1ccc(F)cc1)c1ccc(F)cc1)CC2 | 34% (inactive) | 20% (inactive) | 2% (inactive) | 94% (active) | inactive | inactive | inactive | inactive |
| COc1ccc2[nH]cc(C3=CCN(C[C@H]4C[C@@H]4C(=O)c4ccccc4)CC3)c2n1 | 93% (active) | 22% (inactive) | -8% (inactive) | 95% (active) | inactive | inactive | inactive | inactive |
| CC(=O)C1(c2ccccc2)CCN(CCC2(c3ccc(Cl)c(Cl)c3)CN(C(=O)C3CCCCC3)CCO2)CC1 (stereo not drawn) | 99% (active) | 3% (inactive) | -2% (inactive) | 100% (active) | inactive | inactive | inactive | inactive |
| S=C(NCCc1ccc(Cl)cc1)N1CCC(CN2CCC(c3c[nH]c4ccccc34)CC2)CC1 | 7% (inactive) | 31% (inactive) | 0% (inactive) | 90% (active) | inactive | inactive | inactive | inactive |
| CN1CC=C(c2c[nH]c3ccc(Br)cc23)CC1 | 80% (active) | -3% (inactive) | 1% (inactive) | 88% (active) | inactive | inactive | inactive | inactive |
| O=C(/C=C/c1ccc2ccccc2c1)NC1CCC(CN2CCC(c3c[nH]c4ccccc34)CC2)CC1 (stereo not drawn) | 88% (active) | 28% (inactive) | 4% (inactive) | 100% (active) | inactive | inactive | inactive | inactive |
| O=C(/C=C/c1cccc2ccccc12)NC1CCC(CN2CCC(c3c[nH]c4ccccc34)CC2)CC1 (stereo not drawn) | 66% (active) and 72% (active) | 45% (inactive) and 53% (active) | 5% (inactive) and -3% (inactive) | 101% (active) and 100% (active) | inactive | inactive | inactive | inactive |
| Cc1ccc(C(=O)Nc2ccnc(N(C)C3CCN(Cc4cccc(O)c4)CC3)c2)cn1 | 1% (inactive) | 0% (inactive) | 4% (inactive) | 90% (active) | inactive | inactive | inactive | inactive |
| O=C(Cc1cc(=O)oc2cc(O)ccc12)N1CCC(CN2CCC(c3c[nH]c4ccccc34)CC2)CC1 | -11% (inactive) | 1% (inactive) | 3% (inactive) | 94% (active) | inactive | inactive | inactive | inactive |
| COC(=O)c1ccc(CC(C)NCC(O)c2cccc3ccccc23)cc1 (stereo not drawn) | 82% (active) | 3% (inactive) | 4% (inactive) | 96% (active) | inactive | inactive | inactive | inactive |
| O=C(/C=C/c1ccc(Cl)c(Cl)c1)N1CCC(CN2CCC(c3c(Br)[nH]c4ccccc34)CC2)CC1 | 99% (active) | 41% (inactive) | -4% (inactive) | 100% (active) | inactive | inactive | inactive | inactive |
| CCOC(=O)c1c(C)n(C2CCCCCC2)c2cc(Br)c(O)cc12 | 45% (inactive) | -1% (inactive) | -1% (inactive) | 87% (active) | inactive | inactive | inactive | inactive |
| COc1ccc(CN2CCN(CCOC(c3ccccc3)c3ccccc3)CC2)c(O)c1 | 84% (active) | 19% (inactive) | 0% (inactive) | 96% (active) | inactive | inactive | inactive | inactive |
| Oc1ccc(CN2CCN(CCOC(c3ccccc3)c3ccccc3)CC2)cc1Cl | 77% (active) | 7% (inactive) | 1% (inactive) | 98% (active) | inactive | inactive | inactive | inactive |

| SMILES | growth inhibition [1] | inhibition [2] | inhibition [3] | growth inhibition [4] | outcome [5] | outcome [6] | outcome [7] | outcome [8] |
| --- | --- | --- | --- | --- | --- | --- | --- | --- |
| COC(=O)c1ccc(CC(C)NCC(O)c2cccc(C(F)(F)F)c2)cc1C (stereo not drawn) | 74% (active) | 6% (inactive) | 2% (inactive) | 93% (active) | inactive | inactive | inactive | inactive |
| CN1CC=C(c2c[nH]c3ccc(OC(=O)c4ccccc4)cc23)C1 | 97% (active) | 12% (inactive) | 1% (inactive) | 96% (active) | inactive | inactive | inactive | inactive |
| Cc1[nH]c2ccccc2c1C1CCN(CC2CCC(NC(=O)/C=C/c3ccc(Cl)c(Cl)c3)CC2)CC1 (stereo not drawn) | 93% (active) | 15% (inactive) | 1% (inactive) | 101% (active) | inactive | inactive | inactive | inactive |
| COC(=O)/C=C/c1ccc(CC(C)NCC(O)c2cccc(Br)c2)cc1 (stereo not drawn) | 93% (active) | 2% (inactive) | 5% (inactive) | 97% (active) | inactive | inactive | inactive | inactive |
| COc1ccc(C2CNCc3c2cc(OC)c(OC)c3Cl)cc1 (stereo not drawn) | 3% (inactive) | 42% (inactive) | 2% (inactive) | 98% (active) | inactive | inactive | inactive | inactive |
| O=[N+]([O-])c1ccc(Oc2c(Cl)cc(S(=O)(=O)NC3CCC(CN4CCC(c5c[nH]c6ccccc56)CC4)CC3)cc2Cl)c(Cl)c1 (stereo not drawn) | 64% (active) | 30% (inactive) | -4% (inactive) | 100% (active) | inactive | inactive | inactive | inactive |
| CC(C)CNCc1ccc(-c2ccc(CN(C(=O)NC3CCCCC3)C3CCN(Cc4ccccc4)CC3)cc2)cc1 | 88% (active) | 39% (inactive) | -1% (inactive) | 101% (active) | inactive | inactive | inactive | inactive |
| COc1ccc(CC(C)NCC(O)c2ccc(Cl)c(Cl)c2)cc1 (stereo not drawn) | 96% (active) | 0% (inactive) | 6% (inactive) | 98% (active) | inactive | inactive | inactive | inactive |
| O=C(c1ccccc1)[C@H]1C[C@@H]1CN1CC=C(c2c[nH]c3ccccc23)CC1 | 73% (active) | 4% (inactive) | -6% (inactive) | 95% (active) | inactive | inactive | inactive | inactive |
| CCCC(=O)c1c(O)c2ccccc2oc1=O | 1% (inactive) | 11% (inactive) | -5% (inactive) | 93% (active) | inactive | inactive | inactive | inactive |
| OC1(CNCc2ccccc2)CCN(CCc2c[nH]c3ccc(F)cc23)CC1 | 4% (inactive) | 39% (inactive) | -2% (inactive) | 100% (active) | inactive | inactive | inactive | inactive |
| O=C(/C=C/c1ccc(C(F)(F)F)cc1)NC1CCC(CN2CCC(c3c[nH]c4ccccc34)CC2)CC1 (stereo not drawn) | 97% (active) and 100% (active) | 42% (inactive) and 73% (active) | -2% (inactive) and -3% (inactive) | 98% (active) and 101% (active) | inactive | inactive | inactive | inactive |
| CC[C@H]1CN2CC[C@@H]1C[C@H]2[C@H](O)c1cc(-c2ccc(Cl)c(Cl)c2)nc2ccc(O)cc12 | 99% (active) | -8% (inactive) | -1% (inactive) | 98% (active) | inactive | inactive | inactive | inactive |
| COc1ccc(C[C@@H](C)NC[C@H](O)c2cccc(Cl)c2)cc1F | 76% (active) | 2% (inactive) | -2% (inactive) | 88% (active) | inactive | inactive | inactive | inactive |
| O=C(Nc1cc(C(F)(F)F)cc(C(F)(F)F)c1)NC1CCC(CN2CCC(c3c[nH]c4ccccc34)CC2)CC1 (stereo not drawn) | 72% (active) and 98% (active) | 19% (inactive) and 58% (active) | 8% (inactive) and -8% (inactive) | 97% (active) and 101% (active) | inactive | inactive | inactive | inactive |
| CC1=C(C(=O)NC2CCC(CN3CCC(c4c[nH]c5ccccc45)CC3)CC2)Cc2ccccc21 (stereo not drawn) | 24% (inactive) and 15% (inactive) | 41% (inactive) and 37% (inactive) | 6% (inactive) and 7% (inactive) | 97% (active) and 99% (active) | inactive | inactive | inactive | inactive |
| O=C(NC1CCC(CN2CCC(c3c[nH]c4ccccc34)CC2)CC1)c1ccc(-c2cc(C(F)(F)F)ccc2Cl)o1 (stereo not drawn) | 34% (inactive) | 5% (inactive) | 3% (inactive) | 102% (active) | inactive | inactive | inactive | inactive |
| CN(C)c1cccc(NC(=O)NC2N=C(c3ccccc3)c3ccccc3N(CC(=O)N(C)c3ccccc3)C2=O)c1 (stereo not drawn) | 80% (active) | 1% (inactive) | 4% (inactive) | 99% (active) | inactive | inactive | inactive | inactive |
